Compounds with a hit are over-represented: about 21% of the library has one in this group of screens.
IL-1B inflam inh: qHTS for Inhibitors of Inflammasome Signaling: IL-1-beta AlphaLISA Primary Screen; THP-1 LPS/ATP IL-1B secretion, AlphaLISA, 16 h; active compounds read low; activity change, % at 57.5 µM; 360,000 compounds, 4.7% hits; AID 743279, 2014; in the data active = activity change below about -50%; inconclusive = mostly about -30% to -49%
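Secreted IL-1B measured by AlphaLISA bead assay after 16 h compound exposure of THP-1 cells; compounds (final up to 57.5 uM) added 1 h before LPS (250 ng/mL) and ATP (1.25 mM) stimulation; lower signal means less secretion.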
DT40 TDP1 no CPT: qHTS for Inhibitors of human tyrosyl-DNA phosphodiesterase 1 (TDP1): qHTS in cells in absence of CPT; DT40 Tdp1-/- hTDP1 cells, no CPT, ATP luminescence, 48 h; Potency, µM (doses to about 46.2 µM), hits mostly inhibitors; 420,000 compounds, 15% hits; AID 686978, 2013; also: nearly all actives have a fitted effect of over 55% in size
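Growth of hTDP1-complemented DT40 Tdp1-knockout cells is measured by ATP luminescence after at least 48 hr compound exposure at 37 °C, with DMSO substituting for the 20 nM CPT used in the parallel screen.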
D3 ag: qHTS of D3 Dopamine Receptor Agonist: qHTS | D(3) dopamine receptor (Homo sapiens), P35462 | D3R DiscoveRx beta-arrestin cells, luminescence, 90 min | max activation, % | 410,000 compounds, 0.58% hits; in the data active = max activation above about 30%
Target sequence (P35462 whole entry, looked up): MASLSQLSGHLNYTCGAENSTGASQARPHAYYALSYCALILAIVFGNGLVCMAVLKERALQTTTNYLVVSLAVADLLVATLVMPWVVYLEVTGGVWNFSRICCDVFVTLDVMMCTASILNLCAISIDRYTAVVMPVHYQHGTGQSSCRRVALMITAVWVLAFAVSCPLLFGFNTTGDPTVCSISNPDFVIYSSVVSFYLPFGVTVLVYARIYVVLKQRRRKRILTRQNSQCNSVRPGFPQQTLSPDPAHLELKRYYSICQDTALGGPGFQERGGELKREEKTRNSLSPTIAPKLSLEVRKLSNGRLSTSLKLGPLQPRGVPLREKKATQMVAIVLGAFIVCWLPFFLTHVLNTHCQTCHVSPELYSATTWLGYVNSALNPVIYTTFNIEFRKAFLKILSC
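Agonist mode: compounds and dopamine controls were applied to plated cells for 90 min at 37 degrees C after an overnight attachment at 1500 cells/well. Luminescent read-out followed 30 - 60 minutes at room temperature with DiscoveRx detection reagent.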
D3 antag: qHTS of D3 Dopamine Receptor Antagonist: qHTS; 360,000 compounds, 2.5% hits; max response, negative = inhibition, %; AID 652054, 2013; D3R cells, DiscoveRx beta-arrestin luminescence, antagonist mode; active compounds read low; D(3) dopamine receptor (Homo sapiens), P35462; in the data active = max response below about -50%; inconclusive = no clear call, values can overlap the other calls
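Cells plated overnight at 1500 cells/well, then exposed to library compounds with dopamine controls for 90 minutes at 37 degrees C. DiscoveRx reagent added for 30–60 minutes at room temperature; luminescence read, quantitative HTS format.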
TDP1 cell CPT: qHTS for Inhibitors of human tyrosyl-DNA phosphodiesterase 1 (TDP1): qHTS in cells in presence of CPT; chicken DT40 Tdp1-/-;hTDP1 cells + 20 nM CPT, ATP luminescence, 48 h; Potency, µM (doses to about 46.2 µM), hits mostly inhibitors; 420,000 compounds, 12% hits; also: nearly all actives have a fitted effect of over 55% in size
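Cell growth measured by CellTiter-Glo luminescence after a minimum 48 h, 37 C compound exposure with 20 nM CPT in Tdp1-knockout DT40 cells stably expressing hTDP1, seeded 400/well; qHTS titration format.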
ClpP mod: qHTS Assay for Activators of ClpP. ATP-dependent Clp protease proteolytic subunit (Bacillus subtilis (strain 168)), P80244. purified B. subtilis ClpP, FRET peptide cleavage, 20 min. Potency, µM (top dose mostly 57.5 µM). 340,000 compounds, 1.9% hits; active = well fitted falling curve with a large enough effect; inconclusive = small, poorly fitted or top-dose-only effect; inactive = no such curve, though single readings can be large or run the other way; also: the source files actives as falling curves though it sought activators and does not explain the sign; nearly all actives have a fitted effect of over 65% in size
Target sequence (P80244 whole entry, looked up): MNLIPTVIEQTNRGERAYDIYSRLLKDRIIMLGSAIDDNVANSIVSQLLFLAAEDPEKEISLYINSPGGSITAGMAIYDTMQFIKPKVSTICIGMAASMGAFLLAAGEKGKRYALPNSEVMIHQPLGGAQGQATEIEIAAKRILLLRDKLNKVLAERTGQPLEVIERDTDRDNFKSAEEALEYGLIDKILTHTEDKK
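FRET quenching reversal measured ClpP activation: 10 microg/mL B. subtilis ClpP at pH 8 with the FRET-FV decapeptide, read at 430 nm after 320 nm excitation. The 20-min minus 0-min signal was scaled between DMSO/no-enzyme wells and ADEP (5.8 microM final).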
Each line names hits and unclear results; the compound was inactive in the other large screens; ! = not confirmed by another sample. Unless noted, calls follow the shape of the dose curve; as a rule, active = well fitted inhibition curve with a large enough effect; inconclusive = small, poorly fitted or top-dose-only effect; inactive = flat fitted curve, though single readings scatter.

COc1ccc(-c2n[nH]c(=S)n2-c2ccc3c(c2)OCCO3)cc1	DT40 TDP1 no CPT inconclusive, TDP1 cell CPT inconclusive
COCCn1c(C)cc(O)c(C(c2ccc(Cl)cc2)N2CCCCC2)c1=O (configuration not stated)	none (no result: IL-1B inflam inh, D3 antag)
O=C(Nc1ccc2nc(-c3ccco3)c(-c3ccco3)nc2c1)NC1CC1	DT40 TDP1 no CPT 23µM, TDP1 cell CPT 21µM
CC(=O)N(C(C)=O)c1ncnc2c1c(-c1ccc(Cl)cc1)nn2C(C)(C)C	IL-1B inflam inh -83, DT40 TDP1 no CPT 18µM, TDP1 cell CPT inconclusive
O=C(C1=C(c2ccccc2)C(=O)c2ccccc2C1=O)c1ccccc1	IL-1B inflam inh -104, DT40 TDP1 no CPT 2.9µM, D3 antag -95, TDP1 cell CPT 2.1µM (no result: ClpP mod)
NC(=O)[C@@H]1CC2(CC(c3cccc(NC(=O)COc4ccc(Cl)cc4)c3)=NO2)CN1C(=O)c1ccccc1 (some centres not stated)	IL-1B inflam inh -65.1, DT40 TDP1 no CPT inconclusive, TDP1 cell CPT inconclusive
N#Cc1cccc(-c2ccc3ncnc(NCc4cccnc4)c3c2)c1	none (no result: IL-1B inflam inh, D3 ag, D3 antag, ClpP mod)
OC[C@@H]1[C@@H](c2ccc(F)cc2)C(c2ccccc2)=NN1c1ccccc1	IL-1B inflam inh inconclusive, DT40 TDP1 no CPT inconclusive, TDP1 cell CPT inconclusive
O=C(NCCCN1CCOCC1)c1ccc2c(c1)N(Cc1c(F)cccc1Cl)C(=O)c1ccccc1S2	IL-1B inflam inh -52, DT40 TDP1 no CPT inconclusive, TDP1 cell CPT inconclusive
CCCN(CCC)C(=O)c1cn(C)c2ccc(S(=O)(=O)N3CCCC3)cc2c1=O	none
CCCCNc1nc(Cl)nc(Nc2ccc(C)cc2)n1	none (no result: ClpP mod)
O=C(NCc1ccncc1)[C@@H]1CCCN1C(=O)[C@@H]1CCCN1C(=O)c1ccccc1Cl	TDP1 cell CPT inconclusive
CN(Cc1ccc(C#CCCO)cc1)CC1CCCN(CCc2ccc(Cl)cc2)C1 (configuration not stated)	DT40 TDP1 no CPT 15µM, TDP1 cell CPT 18µM
O=C(N/N=C/c1c[nH]c2ccccc12)C1CC1c1ccccc1 (configuration not stated)	DT40 TDP1 no CPT 21µM, TDP1 cell CPT 12µM
O=C(CN1CCN(c2cccc(Cl)c2)CC1)Nc1ccc([N+](=O)[O-])cc1C(=O)Nc1ccccc1F	DT40 TDP1 no CPT 23µM, TDP1 cell CPT inconclusive
Cc1ccc(/C=N/NC(=O)c2cc(-c3ccccc3)nc3ccccc23)o1	DT40 TDP1 no CPT 9.2µM, TDP1 cell CPT 18.4µM
COC(=O)c1ccc(CSc2ccc3nnc(-c4ccc(F)cc4)n3n2)o1	DT40 TDP1 no CPT 20.6µM, TDP1 cell CPT inconclusive
CS(=O)(=O)c1nc(S(=O)(=O)c2ccc(Cl)cc2)c(N2CCCCC2)s1	IL-1B inflam inh -63, TDP1 cell CPT inconclusive
Cc1ccc(S(=O)(=O)N2CCN(CC(=O)N/N=C\c3ccc(Cl)c([N+](=O)[O-])c3)CC2)cc1	IL-1B inflam inh inconclusive, DT40 TDP1 no CPT inconclusive, TDP1 cell CPT inconclusive
COc1cccc(CN2CCC2(C)C(=O)Nc2cnc3ccccc3c2)c1F (configuration not stated)	DT40 TDP1 no CPT 18µM, TDP1 cell CPT inconclusive
Cc1ccc(NC(=O)CCN2CCOCC2)cc1C	none
C(#Cc1ccccc1)CN1CCOCC1	none (no result: ClpP mod)
O=[N+]([O-])c1nn(-c2ccc3c(c2)OCCO3)n(O)c1=NCCC1=CCCCC1	none
COC(=O)c1ccc(OC)c(CSc2nnc(-c3ccc(C(C)(C)C)cc3)o2)c1	DT40 TDP1 no CPT 21µM, TDP1 cell CPT 16µM
COC(=O)CSc1nc(C)cc(C(F)(F)F)c1C#N	none
CCc1nc2ccccc2nc1N1CCN(S(=O)(=O)c2c(C)cc(Cl)cc2C)CC1	none
O=[N+]([O-])c1cc(/C=N\Nc2nc(-c3ccccc3)cs2)ccc1O	DT40 TDP1 no CPT 18µM, TDP1 cell CPT 15µM (no result: ClpP mod)
CCOC(=O)C1CCN(c2c(C(=O)c3ccc(OCC)cc3)cnc3ccc(OC)cc23)CC1	DT40 TDP1 no CPT 21µM, TDP1 cell CPT 23µM (no result: IL-1B inflam inh, D3 antag)
Cc1ccc(CNC(=O)N2CCC(CN3CCC(C)CC3)CC2)cc1	none (no result: IL-1B inflam inh, D3 antag)
COCC(=O)Nc1ccc(OCc2ccccc2)cc1	none
CCOC(=O)c1c(NC(=O)CN2C(=O)NC3(CCCCC3)C2=O)sc(C)c1-c1ccc(C)cc1	DT40 TDP1 no CPT 21µM, D3 antag inconclusive, TDP1 cell CPT 18µM
CCc1ncc(CO)n1Cc1cccc2ccccc12	DT40 TDP1 no CPT inconclusive
COC(=O)[C@@]1(Cc2ccc(F)cc2)[C@H]2c3cc(C(=O)N(C)C)n(CCO)c3C[C@H]2CN1C(=O)c1ccccc1	none
Nc1c(C(=O)Nc2ccc(S(=O)(=O)N3CCCC3)cc2)sc2nc3ccc(OC(F)(F)F)cc3cc12	IL-1B inflam inh -97, DT40 TDP1 no CPT 18µM, TDP1 cell CPT 9.2µM, ClpP mod inconclusive
CC(C)c1c(O)nc(SCC(=O)N2CCCCC2)[nH]c1=O	none
C/C(=N\Nc1ccc(S(=O)(=O)Nc2ccccc2)cc1[N+](=O)[O-])c1ccc(N2CCOCC2)cc1	DT40 TDP1 no CPT 2.6µM, TDP1 cell CPT 15µM
CCOC(=O)N/N=C/c1cc(C)n(-c2ccccc2)c1C	DT40 TDP1 no CPT inconclusive
COCc1cc(C)nc2sc(C(=O)Nc3nccs3)c(N)c12	IL-1B inflam inh inconclusive, DT40 TDP1 no CPT inconclusive, TDP1 cell CPT inconclusive
CCOc1ccc(CCNC(c2nnc(-c3ccccc3)o2)c2ccccc2Cl)cc1OCC (configuration not stated)	DT40 TDP1 no CPT 14.6µM, TDP1 cell CPT 14.6µM (no result: IL-1B inflam inh, D3 antag)
CCCN1C(=O)C2(c3ccccc31)c1c(oc3cc(C)c(C)cc3c1=O)C(=O)N2CCCOC (configuration not stated)	DT40 TDP1 no CPT inconclusive, TDP1 cell CPT inconclusive (no result: IL-1B inflam inh, D3 antag)
CCOC(=O)c1ccc(NS(=O)(=O)c2ccc3c(c2)n(C)c(=O)n3C)cc1	DT40 TDP1 no CPT 18µM, TDP1 cell CPT 21µM
CSCCC(NC(=O)c1cccc([N+](=O)[O-])c1)c1nc2ccccc2[nH]1 (configuration not stated)	D3 antag -53.5
O=C(COC(=O)c1cccnc1Cl)Nc1cccc(S(=O)(=O)N2CCCCC2)c1	none (no result: ClpP mod)
O=S1(=O)NC(=NCCc2ccccn2)c2ccccc21	none (no result: ClpP mod)

Source: PubChem (National Center for Advancing Translational Sciences (NCATS))
